According to PubChem BioAssay (EPA / NIEHS):
Values joined by “and” are separate entries in the source; they are usually repeats but may differ in a detail not shown here. Equal entries are not always repeated. More than one record can exist for a structure, and the calls need not agree. Active and inactive are the calls of the source. The calls were made as follows: active = hit-call score of the fitted dose curve at least 0.9, where 1 is the maximum; inactive = score below 0.9.

assay: APR_HepG2_MitoticArrest_24hr: Apredica 24-hour HepG2 Assay for Mitotic Arrest (AID 2282910); settings: high-content imaging, actives raise or lower the signal
Procedure: APR_HepG2_24hr is a cell-based, multiplexed-readout assay that uses HepG2, a human liver cell line, with measurements taken at 24 hours after chemical dosing in a 384-well plate.APR_HepG2_MitoticArrest_24hr is one of 10 assay component(s) measured or calculated from the APR_HepG2_24hr assay. It is designed to make measurements of cell phenotype, a form of morphology reporter, as detected with fluorescence intensity signals by HCS Fluorescent Imaging technology.Data from the assay component APR_HepG2_MitoticArrest_24hr was analyzed into 1 assay endpoint. This assay endpoint, APR_HepG2_MitoticArrest_24hr, was analyzed with bidirectional fitting relative to DMSO as the negative control and baseline of activity. Using a type of morphology reporter, measures of protein for gain or loss-of-signal activity can be used to understand the signaling at the pathway-level as they relate to the gene . Furthermore, this assay endpoint can be referred to as a primary readout, because this assay has produced multiple assay endpoints where this one serves a signaling function. To generalize the intended target to other relatable targets, this assay endpoint is annotated to the cell cycle intended target family, where the subfamily is arrest.
Cells were treated with dimethyl sulfoxide (DMSO) as a solvent control at a final concentration of 0.5% v/v or with compounds in DMSO with a resulting final DMSO concentration of 0.5% v/v. Compound treatment was done at concentrations of 0.39, 0.78, 1.56, 3.12, 6.24, 12.5, 25, 50, 100, and 200 uM in duplicate on each plate. Cells were treated with compounds for 1, 24, or 72 hr. Carbonyl […] m-chloro-phenylhydrazone (CCCP) and taxol were used as positive controls for mitochondrial function and cytoskeletal stability, respectively; DMSO served as the negative control for this experiment. Cells were fixed by the direct addition of 50 uL formaldehyde in Hank's Balanced Salt Solution (HBSS) to a final concentration of 3.7%. After incubation in the fixation medium for 30 min at room temperature (293-298 K), cells were rinsed twice with HBSS and treated with cell permeabilization buffer (16 uL of 0.5% Triton X-100) for 10 min at room temperature (293-298 K) before labeling. For mitochondrial membrane potential and mitochondrial measurements, pre-fixed cells were incubated with 50 uL of MitoTracker Red CMXRos (Invitrogen) at a concentration of 250 nM for 30 min before fixation. In the remaining cases, post-fixed cells were labeled by incubation with a multiplexed mixture of primary antibodies in HBSS for 60 min at room temperature (293-298 K) to detect immunoreactivity of c-Jun (1:500), phospho-histone H3 (1:100), phospho-histone H2A.x (1:200), p53 (1:400), alpha-tubulin (1:200) and Hoechst 33342 (2 ug/mL). Cells were labeled for multiplexed imaging on two separate plates: a) Hoechst 33342, MitoTracker Red, phospho-histone H3, and alpha-tubulin, and b) Hoechst 33342, phospho-histone H2A.x, and c-Jun. A final rinse with HBSS (50 uL) was performed before analysis. The primary and secondary antibodies for the proteins were phospho-histone H3 (rabbit anti-phospho-histone H3 and FITC-donkey anti-rabbit IgG), phospho-histone H2A.x (mouse anti-phospho-histone H2A.x and FITC-donkey anti-mouse IgG), c-Jun (rabbit anti-phospho-c-Jun and Cy3-donkey anti-rabbit IgG), p53 (sheep anti-p53 and Cy5-donkey anti-sheep IgG), alpha-tubulin (mouse anti-alpha-tubulin and Cy5-donkey anti-mouse IgG). These antibodies are available as the CellCiphr HepG2 assay kit (Millipore).Digital images of each well were captured using a Cellomics ArrayScan VTI (Thermo Scientific Cellomics) (0.8 NA objective, 0.63x optical coupler, and XF-93 filter set) at 20x magnification. The images were acquired using the autofocus feature of the ArrayScan instrument, which entails the following steps. First, the camera focuses on channel 1 (Hoechst 33342), where nuclei are identified. Second, a Z offset of 1 um is used for capturing mitochondria (MitoTracker Red). […]

Structure (SMILES)	outcome	AC50
CC(C)N(C(=O)COc1nnc(C(F)(F)F)s1)c1ccc(F)cc1	inactive	
CCCN(CCC)c1c([N+](=O)[O-])cc(C(F)(F)F)cc1[N+](=O)[O-]	inactive	
COc1nn(CSP(=S)(OC)OC)c(=O)s1	inactive	
Oc1cc(Cl)ccc1Oc1ccc(Cl)cc1Cl	inactive	61.6 µM (active) and 63.6 µM (active)
CNC(=O)Oc1cccc(N=CN(C)C)c1	inactive	
COC(=O)c1ccccc1CS(=O)(=O)NC(=O)Nc1nc(OC)cc(OC)n1	inactive	
CCS(=O)(=O)c1cccnc1S(=O)(=O)NC(=O)Nc1nc(OC)cc(OC)n1	inactive	
O=C(Nc1ccccc1)Nc1cnns1	inactive	
CCCN(CCOc1c(Cl)cc(Cl)cc1Cl)C(=O)n1ccnc1	inactive	
CN1CSC(=S)N(C)C1		27 µM (active)
CC(C)(C)C(O)/C(=C\c1ccc(Cl)cc1Cl)n1cncn1 (stereo not given)	inactive	
CCC(C)(C)C(=O)OC1=C(c2ccc(Cl)cc2Cl)C(=O)OC12CCCCC2	inactive	
O=C(O)C(F)(F)C(F)(F)C(F)(F)C(F)(F)C(F)(F)C(F)(F)C(F)(F)F	inactive	
COc1cc(OC)nc(NC(=O)NS(=O)(=O)c2cc(NC=O)ccc2C(=O)N(C)C)n1	inactive	
ClC1C(Cl)C(Cl)C(Cl)C(Cl)C1Cl (stereo not given)	inactive	
Oc1ccc(Cl)cc1Cc1ccccc1	inactive	43.1 µM (active) and 76.7 µM (active) and 54 µM (active)
COP(=S)(OC)Oc1ccc(SC)c(C)c1	inactive	
COC(=O)c1ccccc1S(=O)(=O)NC(=O)Nc1nc(C)nc(OC)n1	inactive	
CCOc1nc(NC)nc(NC(=O)NS(=O)(=O)c2ccccc2C(=O)OC)n1	inactive	

Structure (SMILES)	outcome	AC50
COP(=S)(OC)Oc1ccc([N+](=O)[O-])cc1	inactive	
CC[C@H](C)[C@H]1O[C@]2(C=C[C@@H]1C)C[C@@H]1C[C@@H](C/C=C(\C)[C@@H](O[C@H]3C[C@H](OC)[C@@H](O[C@H]4C[C@H](OC)[C@@H](O)[C@H](C)O4)[C@H](C)O3)[C@@H](C)/C=C/C=C3\CO[C@@H]4[C@H](O)C(C)=C[C@@H](C(=O)O1)[C@]34O)O2 (tested in a mixture with another compound)		111 µM (active)
N#CN	inactive	
OCCOc1ccccc1	inactive	
O=S(=O)(O)C(F)(F)C(F)(F)C(F)(F)C(F)(F)C(F)(F)C(F)(F)C(F)(F)C(F)(F)F		106 µM (active) [middle of 5 runs]
CNC(=O)CSP(=S)(OC)OC	inactive	
CC(C)(C)C(O)C(Oc1ccc(Cl)cc1)n1cncn1 (stereo not given)	inactive	
CC1(c2ccc(Oc3ccccc3)cc2)OC(=O)N(Nc2ccccc2)C1=O (stereo not given)		98.3 µM (active)
CCN(CC)C(=O)SCc1ccc(Cl)cc1	inactive	
CCOCN(C(=O)CCl)c1c(C)cccc1CC		17.9 µM (active)
CNC(=O)Oc1ccccc1OC(C)C	inactive	
COC(=O)c1ccccc1S(=O)(=O)NC(=O)N(C)c1nc(C)nc(OC)n1	inactive	
C[C@H]1[C@H](c2ccc(Cl)cc2)SC(=O)N1C(=O)NC1CCCCC1	inactive	
Cc1[nH]c(=O)n(C(C)(C)C)c(=O)c1Cl	inactive	
CCc1ccc(C(=O)NN(C(=O)c2cc(C)cc(C)c2)C(C)(C)C)cc1	inactive	
CCOC1Oc2ccc(OS(C)(=O)=O)cc2C1(C)C (stereo not given)	inactive	
O=[N+]([O-])c1c(Cl)c(Cl)c(Cl)c(Cl)c1Cl	inactive	
N#Cc1c(Cl)c(Cl)c(Cl)c(C#N)c1Cl	inactive	
O=C1c2ccccc2C(=O)N1SC(Cl)(Cl)Cl	inactive	
